Laboratory results reported in the supplement of paper PMC3334620.
Whole data set: some 33,000 sequences, median “E-score (-0.5 to 0.5)” near -0.016, cut for the highest 2% near 0.3. The entries come from a sample that favours the highest values as a whole.

Molecular target: T1, Yer184c (UniProt P39961)
T1 sequence: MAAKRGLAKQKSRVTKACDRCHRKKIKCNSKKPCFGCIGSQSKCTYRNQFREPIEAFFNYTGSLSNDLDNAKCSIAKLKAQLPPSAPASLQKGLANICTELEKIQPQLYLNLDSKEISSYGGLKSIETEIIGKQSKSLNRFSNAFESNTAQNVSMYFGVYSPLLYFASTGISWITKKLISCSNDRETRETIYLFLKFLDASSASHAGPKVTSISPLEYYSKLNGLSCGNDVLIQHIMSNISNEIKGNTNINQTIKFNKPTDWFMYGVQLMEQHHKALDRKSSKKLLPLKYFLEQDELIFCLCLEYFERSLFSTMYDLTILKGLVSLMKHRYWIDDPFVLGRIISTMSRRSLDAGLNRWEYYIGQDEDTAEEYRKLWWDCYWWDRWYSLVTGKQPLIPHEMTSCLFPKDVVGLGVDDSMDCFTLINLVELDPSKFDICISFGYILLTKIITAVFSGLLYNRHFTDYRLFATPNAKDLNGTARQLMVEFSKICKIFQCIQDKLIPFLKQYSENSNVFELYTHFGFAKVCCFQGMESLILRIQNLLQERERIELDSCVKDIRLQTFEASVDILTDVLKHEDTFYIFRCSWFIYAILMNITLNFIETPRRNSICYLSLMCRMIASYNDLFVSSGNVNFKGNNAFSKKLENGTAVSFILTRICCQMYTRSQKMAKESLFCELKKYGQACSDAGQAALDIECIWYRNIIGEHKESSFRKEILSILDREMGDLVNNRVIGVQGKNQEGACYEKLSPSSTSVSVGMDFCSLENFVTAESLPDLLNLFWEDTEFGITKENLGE
Test: PBM E-score (8-mer binding enrichment) (E-score (-0.5 to 0.5)); higher = stronger / more preferred TF binding
Conditions: protein concentration: 100 nM; construct: GST-full length
Outline: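 E-scores (a modified Wilcoxon-Mann-Whitney statistic) were assigned by the Universal PBM Analysis Suite to every ungapped eight-base word pooled with its reverse complement. The input came from universal all-10-mer Agilent arrays made double-stranded by primer extension and probed with GST-tagged yeast transcription factors at about 100-200 nM. Fluorescent anti-GST detected bound protein, and masliner normalised the scans.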

Row | Sequence | PBM E-score
1 | ATCTCACA | -0.0208
2 | AACCGAAT | 0.199
3 | GGCATGAC | -0.199
4 | GATTGATA | 0.0572
5 | TCCTGCAA | -0.0596
6 | GGCCGGAA | 0.338
7 | CCTTCTTC | -0.19
8 | CACCATCC | -0.292
9 | CGTCCGTA | 0.0308
10 | CAAGTGCC | -0.126
11 | AGACCTAA | -0.106
12 | ACTCTCGC | -0.169
13 | ACCGAATA | 0.173
14 | ACTATCGA | -0.203
15 | AACGGACC | 0.185
16 | AGTCGGAA | 0.245
17 | GCCGTTAC | 0.119
18 | GCCCGAAA | 0.171
19 | AGCCGGCC | 0.333
20 | ATCCGGTC | 0.214
21 | CAACTAGC | 0.0974
22 | ACTCTGCG | 0.013
23 | AACTAGTG | -0.0163
24 | CGCGGCCC | 0.0857
25 | CGGGGAAG | 0.0845

Row | Sequence | PBM E-score
26 | TGCCGGCA | 0.431
27 | ACAGTTAT | -0.0291
28 | ACATCGGA | 0.223
29 | CCTGAAAC | 0.15
30 | TACGGGAA | 0.142
31 | GCGGGATA | 0.0399
32 | TACCGGTA | 0.23
33 | CCCCGGCC | 0.0277
34 | GGTCTATA | -0.16
35 | CCCTCAAG | -0.297
36 | CAAATTAA | 0.0386
37 | GAACCTCC | -0.0558
38 | AATTCCAA | 0.116
39 | AATCCGGT | 0.36
40 | CGCGGGGA | 0.125
41 | CCGGCCCG | 0.386
42 | TTGGAAAA | 0.134
43 | CGAGCTCG | 0.308
44 | AGTAGGTC | -0.225
45 | CGGACCAA | 0.343
46 | AGTACTAG | 0.0969
47 | AAGTCTCT | -0.246
48 | ACCTTGCA | -0.197
49 | AAAATTAC | 0.127
50 | GGATCGGA | 0.228

Row | Sequence | PBM E-score
51 | CGGTTAAG | 0.269
52 | CCCCAATA | -0.244
53 | ACAACGGA | 0.314
54 | CTAATAAA | 0.0623
55 | GACGGATC | 0.115
56 | TTAATTAA | -0.041
57 | GCTGTTTA | 0.141
58 | ATAATTAC | 0.265
59 | GCCCGGAC | 0.192
60 | TATGTACA | -0.0329
61 | CCACGGAC | -0.00729
62 | GAAATTAA | 0.337
63 | ACGGTCCG | 0.161
64 | ACCTTCAT | -0.00129
65 | AATCGGCC | 0.146
66 | CTCCGGGA | 0.205
67 | ATCCGAAA | 0.321
68 | ACTAGTGA | -0.172
69 | ATCGGCAG | 0.247
70 | AGCTACCA | -0.173
71 | CTATATAA | 0.0877
72 | GCGGCCGC | 0.261
73 | GGCCTGGA | -0.213
74 | CCCGCTCA | -0.141
75 | CGGCGCAC | 0.216

Row | Sequence | PBM E-score
76 | CGATCGGA | 0.142
77 | CATTCGGC | 0.269
78 | AGTCCAGG | -0.206
79 | ATTATGGC | 0.0693
80 | GGGAGATA | -0.161
81 | AATTTTAC | 0.176
82 | CTTCCGTC | 0.209
83 | ATCGGCAC | 0.27
84 | CAACTACC | -0.0226
85 | CGGCCACA | 0.194
86 | ACTTCTCG | 0.17
87 | CAGCTACC | -0.113
88 | CACTTCTC | -0.119
89 | TAGCCGGA | 0.401
90 | CAACCGAA | 0.258
91 | TGATAAAA | 0.178
92 | AGCCGGGA | 0.311
93 | AAGCCAAA | 0.0744
94 | AATATTCC | 0.342
95 | AATATATT | 0.38
96 | ATATGGCA | -0.15
97 | CGGGCTTC | 0.169
98 | ATTGAGTA | 0.191
99 | ACATCTCC | 0.128
100 | GAATAGGA | 0.0511

Row | Sequence | PBM E-score
101 | ATAAATTA | 0.316
102 | GTTAGACA | 0.222
103 | CTGCGCAA | -0.0246
104 | GCGGCGAA | 0.27
105 | CCAGCCCA | -0.258
106 | AGTACTGC | -0.177
107 | CCTGGTAC | -0.0559
108 | AGGCCGAA | 0.302
109 | ATTTTAAA | 0.331
110 | AATTCCGT | 0.328
111 | ATGCTCTC | -0.0198
112 | ATACGACC | -0.182
113 | AAATATGC | 0.0299
114 | CCGGGAAA | 0.35
115 | CTGTGGGC | -0.192
116 | AGCTCCGA | 0.251
117 | GCTTGTCC | 0.114
118 | CGTATTGC | 0.0559
119 | CTGCCGTA | -0.00407
120 | CCCGAACA | 0.0635
121 | GCTTCGCA | -0.163
122 | CAGTGGAC | -0.0743
123 | CCCGACTC | -0.0899
124 | AAATAAAA | 0.0817
125 | ATAACGGA | 0.278

Row | Sequence | PBM E-score
126 | CGCCGAAG | 0.328
127 | AGAGGTTA | -0.0189
128 | CGCCCAAA | 0.0692
129 | CAAAAGGG | -0.101
130 | CGATGTGC | -0.101
131 | ACGGGACC | -0.109
132 | AAGATCCG | 0.091
133 | AAATGATA | 0.162
134 | AGAGCCGG | 0.314
135 | CCGGGCCG | 0.429
136 | GTTCGGGA | 0.226
137 | AGGCTTCA | -0.108
138 | ATAGAGAA | 0.103
139 | CCGGCAAG | 0.331
140 | GCACCGGC | 0.234
141 | AAATTTGT | 0.213
142 | CCGGGTTC | 0.356
143 | AGTATCCG | 0.332
144 | GATTTCGC | 0.312
145 | AATCGGAT | 0.327
146 | TCCGGCCA | 0.218
147 | AACCGGGC | 0.187
148 | CGGAAACA | 0.314
149 | GTTCGGTA | 0.29
150 | TCTCAAGA | -0.0209

Row | Sequence | PBM E-score
151 | AAATCGGT | 0.0224
152 | CAACCGGG | 0.14
153 | ATCCGGGA | 0.258
154 | GAGCATCC | -0.111
155 | ATGGAATA | 0.127
156 | TGAGCACA | 0.0117
157 | CCGGATAG | 0.342
158 | AAAGATAT | 0.0801
159 | GGGTAAAA | 0.143
160 | ATCATTAG | 0.037
161 | CGCCGGCA | 0.345
162 | CACTAGTA | -0.0824
163 | ACAAAACT | 0.144
164 | GCGCGGAA | 0.138
165 | ACTTCCGC | 0.166
166 | AACGTAAT | -0.0198
167 | ATCCGCAG | 0.123
168 | TAATATAA | 0.339
169 | CCGGCCGC | 0.304
170 | CTTCCGAA | 0.39
171 | GACAGTAC | 0.135
172 | CCGGAATA | 0.339
173 | ATCGGCGA | 0.128
174 | AGCCCAAG | -0.228
175 | GATGGATA | 0.0331

Row | Sequence | PBM E-score
176 | AGCGGATC | 0.204
177 | AGACCGAA | 0.305
178 | CAACTTTC | 0.0846
179 | CGATAAAG | -0.00214
180 | GAATCTAC | 0.0543
181 | CTCGGATC | 0.241
182 | CAACGGAG | 0.0267
183 | ACGAATAG | -0.0621
184 | CCCGGGAA | 0.272
185 | ACCGGCCT | 0.0901
186 | AACCGGTA | 0.0801
187 | CGGGAACA | 0.313
188 | GCAAGAAA | 0.161
189 | AAGTTCCT | 0.0951
190 | CGGACGAA | 0.353
191 | CGCTTAAG | -0.133
192 | GGTTACAA | 0.23
193 | ATCCCGGG | 0.36
194 | ATCCGAAC | 0.261
195 | ACATGCTG | -0.257
196 | ACAAGCGA | -0.015
197 | TATTAAAA | 0.318
198 | AAGCCGGA | 0.411
199 | GGACCCAC | -0.182
200 | CCCGAGAC | 0.0787

Row | Sequence | PBM E-score
201 | CTTGGATC | -0.0713
202 | TCCCGGGA | 0.337
203 | CGGAACGA | 0.306
204 | CCTCGGAC | 0.17
205 | AGGGGCTC | -0.341
206 | AGTATATG | 0.0296
207 | AACGGATT | 0.343
208 | TTATATAA | 0.225
209 | CATTTCGC | 0.0218
210 | CGTTTCAC | 0.135
211 | ACCCGGGA | 0.367
212 | AAAGCCGG | 0.351
213 | CTAGCAGC | -0.0845
214 | CGGAACAA | 0.39
215 | ACCTTTTC | -0.076
216 | CTGAAATC | 0.0356
217 | ATATAACG | 0.255
218 | CCTGTAGA | -0.094
219 | CGATAAAA | 0.333
